Screens as filed in PubChem BioAssay.
Only some compounds are listed: those with a hit (about 3.7% of all), similar ones and a draw of the others.
TIM10 inh = growth inhibitors of isogenic TIM10 control yeast, primary screen, counter-screen for tim10-1 yeast inhibitor project, luminescence, uHTS; S. cerevisiae TIM10 strain growth, BacTiter-Glo luminescence, 24 h; inhibition, % at 10 µM; 330,000 compounds, 1.4% hits; AID 463195, 2010;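 active = inhibition of 40% or more at the single tested concentration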;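 note: wild-type TIM10 isogenic control strain grown at permissive 25 °C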
tim23-1 inh = growth inhibitors of tim23-1 mutant yeast, primary screen, luminescence, uHTS. 330,000 compounds, 1.3% hits. S. cerevisiae tim23-1 growth, BacTiter-Glo luminescence, 24 h. inhibition, % at 20 µM. AID 463212, 2010;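 active = growth inhibition of the mutant yeast at or above 50%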;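 note: temperature-sensitive mutant grown at 25 °C; plate controls were DMSO-treated mutant yeast for no effect and medium wells lacking yeast for full effect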
tim10-1 inh = growth inhibitors of tim10-1 mutant yeast, primary screen, luminescence, uHTS | S. cerevisiae tim10-1 ts strain growth, BacTiter-Glo, 24 h | inhibition, % at 20 µM | 330,000 compounds, 2.2% hits;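 active = inhibition of at least 40%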;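 note: mutant grown at 25 °C; 0% = DMSO wells with yeast and 100% = wells holding no yeast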
NLRP3 yeast inh = NALP3 inflammasome inhibitors in reconstituted yeast, primary screen, luminescence, uHTS; Yeast reconstituted NLRP3/ASC/caspase-1, beta-gal luminescence, 24 h; inhibition, % at 10 µM; 330,000 compounds, 0.39% hits;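 active = inhibition of 50% or more; inactive = inhibition below 50%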;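 note: plate controls were induced DMSO wells for no effect and uninduced yeast grown without galactose for full effect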
PfHsp90 set2 = growth inhibition of PfHsp90-expressing yeast, primary screen, antimalarial PfHsp90 inhibitor project, S. cerevisiae, BacTiter-Glo luminescence, single point, set 2; BacTiter-Glo ATP, 48 h; yeast lacking PDR1 and PDR3 efflux regulators; 310,000 compounds, 0.32% hits; inhibition, % at 9.4 µM;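 active = every replicate shows inhibition above about 80%, whatever the replicate mean, limit read from the data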;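 note: 0% = DMSO neutral controls and 100% = 20 µM radicicol positive controls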
tim10-1 conf = growth inhibitors of tim10-1 mutant yeast, confirmation, single concentration, luminescence, S. cerevisiae; shares compounds with tim10-1 inh; S. cerevisiae tim10-1 ts strain growth, BacTiter-Glo, 24 h; inhibition, % at 20 µM; 7,400 compounds, 56% hits; AID 463213, 2010;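 active = inhibition of yeast growth at or above a set limit in either of two repeat tests at 20 µM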;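 note: tim10-1 mutant grown at permissive 25 °C to find synthetic lethal compounds; 0% = DMSO yeast wells and 100% = medium wells without yeast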
The depositor's hits bear a star; / = no result given.

SMILES | TIM10 inh | tim23-1 inh | tim10-1 inh | NLRP3 yeast inh | PfHsp90 set2 | tim10-1 conf
O=C(COC(=O)c1ccc([N+](=O)[O-])s1)Nc1ccc(Cl)cn1 | 39 | -146 | 24 | 15 | -18 | /
COc1ccc(CCN(C)C2CCCN(C(=O)c3ccnn3C)C2)cc1OC (stereo not given) | -9 | -7 | -17 | 21 | 22 | /
CCCOc1ccc(NC(=O)CC2C(=O)N(CC)C(=S)N2Cc2cccs2)cc1 (stereo not given) | 14 | 10 | 50* | 18 | 25 | 35*
N#CC1(NC(=O)CSc2nnc(C3CC3)n2C2CC2)CCCCC1 | -3 | 8 | 2 | 8 | / | /
COc1ccc(Nc2nc(S(=O)(=O)c3ccc(C)cc3)c(Cl)s2)cc1 | 17 | 30 | 42* | 46 | -19 | 30
COC(=O)c1ccc(NC(=O)C2CCCN2C(=O)OCc2ccccc2)cc1 (stereo not given) | 7 | 21 | 17 | -2 | 2 | /
CCN(CC)CCN(C(=O)c1ccc2c(c1)CCCC2)c1nc2ccc(OC)cc2s1 | 22 | 34 | 52* | 25 | 26 | 36*
O=C(CCN1CCOCC1)N1CCCC(Nc2cccc(F)c2)C1 (stereo not given) | 1 | 8 | -9 | 4 | 15 | /
CC1(C)CC2CC(C)(CN2C(=O)NC(=O)c2ccccc2)C1 (stereo not given) | 17 | 19 | 17 | -13 | -18 | /
COc1cc(CNc2nnnn2C)ccc1OCc1c(F)cccc1Cl | 9 | -7 | -4 | 0 | 12 | /
COc1ccc(NCc2nc3ccccc3n2CCOc2ccc(C)cc2)cc1 | 17 | 49 | 50* | 28 | 5 | 29
N/C(=N\OC(=O)c1ccc(F)cc1)c1ccc(Br)cc1 | 34 | 29 | 57* | 20 | / | 46*
COc1ccccc1-c1nnc(Sc2nc([N+](=O)[O-])nn2C)o1 | 35 | 44 | 48* | -15 | / | 42*
COc1ccc(-n2cccc2/C=C2\C(=N)N3N=C(C(C)C)SC3=NC2=O)cc1 | 7 | 25 | 40* | -1 | -21 | 26
Cc1ccc(S(=O)(=O)N2CC=C(c3ccc(F)cc3)CC2)cc1 | 13 | 20 | 9 | 37 | 1 | /
CC1=CC(C)(C)NC(=S)N1c1cccc(Cl)c1 | / | / | / | / | 9 | /
CN(CCOc1ccc(Cl)cc1)C(=O)c1cccc(S(=O)(=O)N2CCN(c3ccccc3)CC2)c1 | / | / | / | / | 1 | /
CN(CC(=O)Nc1ccc(F)cc1)C(=O)CN1C(=O)NC2(CCCC2)C1=O | 15 | 8 | 13 | 2 | 2 | /
N#Cc1c(NC(=O)c2ccc(Cn3cc(Br)cn3)o2)sc2c1CCCCCC2 | 27 | 27 | 41* | 19 | 9 | 32*
O=C(c1cc(-c2cccnc2)nc2ccc(Br)cc12)N1CCN(c2ncccn2)CC1 | 28 | 44 | 46* | 10 | -18 | 18
COC(=O)[C@]1(Cc2ccccc2)N[C@H](CN(C)C(=O)Nc2ccc(Cl)cc2)[C@@H]2C(=O)N(Cc3ccccc3)C(=O)[C@@H]21 | 4 | 7 | 8 | -1 | 3 | /
O=[N+]([O-])c1cc(CN2CCN(c3cccc(C(F)(F)F)c3)CC2)c2cccnc2c1O | 20 | 42 | 48* | 5 | 99* | 9
CN(C)CCN(C(=O)/C=C/c1cccs1)c1nc2ccc(F)cc2s1 | 29 | 30 | 44* | 34 | -19 | 35*
Cc1[nH]n(-c2ccccc2)c(=O)c1C(c1ccccc1[N+](=O)[O-])C(C#N)C#N (stereo not given) | 31 | 43 | 44* | -27 | -10 | 33*
Cc1cc(C)n(S(=O)(=O)c2cc(Cl)ccc2Cl)n1 | -4 | 27 | 40* | -32 | 16 | 18
SMILES | TIM10 inh | tim23-1 inh | tim10-1 inh | NLRP3 yeast inh | PfHsp90 set2 | tim10-1 conf
C=CCOc1ccc2c(OC)c3ccoc3nc2c1OC | 16 | 36 | 11 | 25 | 66 | /
CCC1CCCCN1C(=O)CSc1nnc(CNC(=O)COc2ccc(Cl)cc2)o1 (stereo not given) | 24 | 26 | 40* | -17 | 23 | 20
Cc1cc(=O)[nH]c(SCC2COC3(CCCCC3)O2)n1 (stereo not given) | 4 | 7 | 9 | 23 | 5 | /
Cc1ccc(-c2cc(C(=O)Nc3cccnc3)c3ccccc3n2)s1 | 28 | 35 | 42* | 13 | 12 | 13
CCC1CCCCN1C(=O)CSc1nnc(-c2ccc(Cl)s2)o1 (stereo not given) | 9 | 42 | 51* | 27 | -5 | 24
Cc1ccc(NC(=O)c2ccccc2NC(=O)Cc2ccccc2)cc1 | 30 | 32 | 44* | 21 | -7 | 21
COc1c(C(=O)NC(=S)Nc2nnn(C)n2)cc2ccccc2c1Br | -12 | -4 | 2 | 7 | 0 | /
CC(C)C(=O)N1CCN(c2ccccc2NC(=O)c2ccc([N+](=O)[O-])o2)CC1 | 35 | 45 | 59* | 23 | 23 | 56*
O=C(CN(Cc1ccccc1)C(=O)CCC(=O)Nc1nccs1)NCc1ccco1 | 4 | 1 | 18 | 18 | -6 | /
Cc1ccc(C(=O)NCCc2nnc3c(C(F)(F)F)cc(Cl)cn23)o1 | -10 | -6 | -4 | 7 | -9 | /
O=C(NCCN1CCN(C(=O)c2cccc(OC(F)F)c2)CC1)c1cccc(OC(F)F)c1 | -7 | -4 | -6 | 13 | / | /
OCC1(CO)CCCC(CO)(CO)C1O | / | / | / | / | -13 | /
O=C(O)c1ccc(C=C(c2nc3ccccc3s2)c2nc3ccccc3s2)cc1 | 23 | 34 | 59* | 1 | -12 | 45*
CCc1nc(N)c(C#N)c(-c2cccn2C)c1C | -20 | 9 | 41* | 4 | 8 | 12
O=C(Nc1ccc(Cl)cc1)N1CCC(c2nc(-c3cccs3)no2)CC1 | -19 | 45 | 32 | 29 | / | /
CNC(=O)C1CN(C(=O)c2cccc(S(=O)(=O)N3c4ccccc4CC3C)c2)c2ccccc2O1 (stereo not given) | 15 | 24 | 15 | 1 | / | /
O=C1OCCN1CC(=O)N1CCc2c([nH]c3ccccc23)C1c1ccccn1 (stereo not given) | 3 | 7 | -1 | 11 | 27 | /
CC(C)c1cccc(C(C)C)c1NC(=O)CNCC(O)c1ccccc1 (stereo not given) | 9 | 12 | 25 | 9 | -16 | /
S=C(Nc1ccc(Br)cc1)Nc1ccc2c(c1)OCCO2 | 15 | 34 | 45* | 25 | 5 | 3
Fc1cccc(Nc2nc(-c3ccncc3)nc3ccccc23)c1 | 16 | 26 | 17 | 14 | -88 | /
CC(C)c1nnc2c(N(C)S(=O)(=O)c3ccccc3)nc3ccccc3n12 | 8 | 30 | 43* | -6 | 3 | -28
CN(C)c1ccc(N=Nc2ccc(S(N)(=O)=O)cc2)cc1 | -10 | -13 | 6 | 33 | 12 | /
